Here are results for 40 sequences from the supplement of paper PMC10338343.

± gives the standard deviation.
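Note: 1 nM active piRISC with 0.1 nM target library at 33 °C single turnover.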

The test system of one test is MILI (PIWIL2) piRISC loaded with L1MC piRNA (26 nt). In words: pre-steady-state target cleavage rate (min^-1); guide: L1MC piRNA 5'p-UAACUAAAUACUAUGCAAGCUGUAGG; MIWI and MILI are mouse PIWI proteins and EfPiwi is from a freshwater sponge; tags in brackets are library labels; higher = faster piRNA-guided slicing of the target. The conditions noted are these: auxiliary factor: 500 nM mouse GTSF1. The essentials:
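In HEPES–potassium acetate buffer at 33 °C, […] transcribed, DNA-blocked target RNA library was mixed with 1 nM active affinity-purified piRISC carrying one synthetic guide, with or without 500 nM GTSF1 partner protein, for 0–8 or 0–960 min. Uncleaved targets were sequenced and normalised to depth and to weakly complementary targets; three trials were pooled and k3 was capped at 0.0001 min^-1. The pre-steady-state cleavage rate followed from a burst-and-steady-state fit.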
UCCUGGAUGUCCUUGCAUAGUAUUGUAGUUA: the “pre-steady-state target cleavage rate” value turned out to be 0.102 ± 0.023.

With UCCUGGAUGUCCUUGCAUAGUAGUUUAGUUA, the “pre-steady-state target cleavage rate” value is 0.0394 ± 0.014.

As for UCCUGGAUCAGCAUGCAUAGUAUUUUGUUA, the “pre-steady-state target cleavage rate” value worked out at 0.16 ± 0.021.

For UCCUGGUACAGCUUGGAAAGUAUUUAGUUA, the “pre-steady-state target cleavage rate” value was determined as 0.111 ± 0.014.

Regarding UCCUGGUACAGCUAGCAUAGUAUAUAGUUA, the “pre-steady-state target cleavage rate” value came to 0.183 ± 0.026.

UCCUGGAACUGCUUGCAUAGUAUUAAGUUA: the “pre-steady-state target cleavage rate” value was 0.173 ± 0.022.

As to UCCUGGAUGUGCUUGCUAAGUAUUUAGUUA, the “pre-steady-state target cleavage rate” value was 0.0146 ± 0.0062.

For UCCUGGAUGAGGUUGCUUAGUAUUUAGUUA, the “pre-steady-state target cleavage rate” value was determined as 0.12 ± 0.01.

For the sequence UCCUGGAUCAGCUUGCUUUGUAUUUAGUUA, the “pre-steady-state target cleavage rate” value was found to be 0.11 ± 0.015.

Regarding UCCUGGAUGAGCUACCAUAGUAUUUAGUUA, the “pre-steady-state target cleavage rate” value is 0.101 ± 0.018.

Regarding UCCUGGAUGAGCUUGCAAUGUAUUUAGUUA, the “pre-steady-state target cleavage rate” value was 0.0269 ± 0.0097.

In the case of UCCUGCUACAGCUUGCAUAGUCAUUUAGUUA, the “pre-steady-state target cleavage rate” value worked out at 0.0225 ± 0.0089.

As to UCCUGGAUGUGCUUGCAAAGUAUUAAGUUA, the “pre-steady-state target cleavage rate” value stood at 0.0349 ± 0.0076.

As to UCCUGGAACAGCUAGCAUAGUUUUUAGUUA, the “pre-steady-state target cleavage rate” value was 0.0448 ± 0.0092.

With UCCUGGAUGUCGAUGCAUAGUUAUUAGUUA, the “pre-steady-state target cleavage rate” value amounted to 0.00565 ± 0.0033.

For UCCUGGAUGUGCUUGGUAAGUAUUUAGUUA, the “pre-steady-state target cleavage rate” value is 0.00666 ± 0.0036.

Take UCCUGGAUGUCGAUGCAUAGUAAAUAGUUA: the “pre-steady-state target cleavage rate” value turned out to be 0.0191 ± 0.0068.

For UCCUCCUACAGGUUGCAUAGUAUUUAGUUA, the “pre-steady-state target cleavage rate” value amounted to 0.264 ± 0.013.

In the case of UCCUGGAUGUGCUUGCAUUGUAAUUAGUUA, the “pre-steady-state target cleavage rate” value came out at 0.0229 ± 0.0072.

Consider UCCUGGUACAGCUACCAUAGUAUUUAGUAA, for which the “pre-steady-state target cleavage rate” value stood at 0.28 ± 0.04.

In the case of UCCUGGAUGUGCUAGCAUACUAUUUAGUUA, the “pre-steady-state target cleavage rate” value worked out at 0.0195 ± 0.0053.

On to UCCUGGAUCAGCUUGCAAGUAUUUAGUUA, for which the “pre-steady-state target cleavage rate” value worked out at 0.0793 ± 0.011.

Turning to UCCUGGUACAGCUUGCAUAGUUUUUAGUUA, the “pre-steady-state target cleavage rate” value is 0.0505 ± 0.013.

Turning to UCCUGGUACAGCAUGCAUAGUAUUUAGAUA, the “pre-steady-state target cleavage rate” value is 0.137 ± 0.025.

Regarding UCCUGGAUGUCGAAGCAUAGUAUUUAGGUUA, the “pre-steady-state target cleavage rate” value was found to be 0.0552 ± 0.0097.

For the sequence UCCUGGAUGUGCUAGCAUAGUUUUUAGUUA, the “pre-steady-state target cleavage rate” value turned out to be 0.0108 ± 0.0046.

With UCCUGGAUGUCGAUGCCUAGUAUUUAGUUA, the “pre-steady-state target cleavage rate” value came out at 0.0127 ± 0.0028.

As for UCCUGGAUGUCGAUGCAAAGUAUUUAGUUA, the “pre-steady-state target cleavage rate” value was determined as 0.00863 ± 0.0026.

Turning to UCCUGGAUCAGCUUGCUUAGUAUUUAGUAA, the “pre-steady-state target cleavage rate” value is 0.218 ± 0.012.

As to UCCUGGAACAGCUUGCAUAGUGAUUUAGUUA, the “pre-steady-state target cleavage rate” value was found to be 0.0178 ± 0.007.

For UCCUGGAUGAGGUAGCAUAGUAUUUAGUUA, the “pre-steady-state target cleavage rate” value was 0.0611 ± 0.0091.

Take UCCUGGAUGUCGUUGCAUAGUAUUUAGUCA: the “pre-steady-state target cleavage rate” value turned out to be 0.146 ± 0.024.

For the sequence UCCUGGAUGUGCUUGCUUAGUAUAUAGUUA, the “pre-steady-state target cleavage rate” value is 0.0668 ± 0.011.

Regarding UCCUGGAUGUCCUUGCAUGGUAUUUAGUUA, the “pre-steady-state target cleavage rate” value is 0.0346 ± 0.011.

As for UCCUGGAUCAGCUUGCAUAGUUAUUUAGUUA, the “pre-steady-state target cleavage rate” value was 0.00888 ± 0.004.

Turning to UCCUGGAUGUGCUUGAAUAGUAUUUAGUUA, the “pre-steady-state target cleavage rate” value was found to be 0.127 ± 0.013.

As for UCCUGCUACAGCUAGCUUAGUAUUUAGUUA, the “pre-steady-state target cleavage rate” value is 0.227 ± 0.018.

Consider UCCUCCUACAGCUUGCUUAGUUUUUAGUUA, for which the “pre-steady-state target cleavage rate” value turned out to be 0.0513 ± 0.01.

Consider UCCUGGUACAGCUUGCAUAUAUUUAGUUA, for which the “pre-steady-state target cleavage rate” value was determined as 0.035 ± 0.011.

For UCCUGGUACAGCUUGCAUAGUAAAAAGUUA, the “pre-steady-state target cleavage rate” value is 0.104 ± 0.024.

The test is the same for the next values; noted with them: auxiliary factor: none (no GTSF1).
Consider UCCUGGAUGUCCUUGCAUAGUAUUGUAGUUA, for which the “pre-steady-state target cleavage rate” value came out at 0.0041 ± 0.003.

As to UCCUGGAUGUCCUUGCAUAGUAGUUUAGUUA, the “pre-steady-state target cleavage rate” value is 0.00805 ± 0.0029.

For the sequence UCCUGGAUCAGCAUGCAUAGUAUUUUGUUA, the “pre-steady-state target cleavage rate” value turned out to be 0.00405 ± 0.0024.

In the case of UCCUGGUACAGCUUGGAAAGUAUUUAGUUA, the “pre-steady-state target cleavage rate” value stood at 0.00903 ± 0.0035.

Turning to UCCUGGUACAGCUAGCAUAGUAUAUAGUUA, the “pre-steady-state target cleavage rate” value came out at 0.00329 ± 0.0024.

Turning to UCCUGGAACUGCUUGCAUAGUAUUAAGUUA, the “pre-steady-state target cleavage rate” value came out at 0.00346 ± 0.0024.

As to UCCUGGAUGUGCUUGCUAAGUAUUUAGUUA, the “pre-steady-state target cleavage rate” value stood at 0.00546 ± 0.0023.

For UCCUGGAUGAGGUUGCUUAGUAUUUAGUUA, the “pre-steady-state target cleavage rate” value worked out at 0.0107 ± 0.0022.

Regarding UCCUGGAUCAGCUUGCUUUGUAUUUAGUUA, the “pre-steady-state target cleavage rate” value is 0.0038 ± 0.0028.

Consider UCCUGGAUGAGCUACCAUAGUAUUUAGUUA, for which the “pre-steady-state target cleavage rate” value was 0.00301 ± 0.0025.

UCCUGGAUGAGCUUGCAAUGUAUUUAGUUA: the “pre-steady-state target cleavage rate” value is 0.00445 ± 0.0026.

For the sequence UCCUGCUACAGCUUGCAUAGUCAUUUAGUUA, the “pre-steady-state target cleavage rate” value is 0.00473 ± 0.002.

With UCCUGGAUGUGCUUGCAAAGUAUUAAGUUA, the “pre-steady-state target cleavage rate” value worked out at 0.0052 ± 0.0026.

For the sequence UCCUGGAACAGCUAGCAUAGUUUUUAGUUA, the “pre-steady-state target cleavage rate” value was found to be 0.00311 ± 0.0024.

UCCUGGAUGUCGAUGCAUAGUUAUUAGUUA: the “pre-steady-state target cleavage rate” value was 0.0042 ± 0.0022.

Consider UCCUGGAUGUGCUUGGUAAGUAUUUAGUUA, for which the “pre-steady-state target cleavage rate” value came to 0.00551 ± 0.0023.

As to UCCUGGAUGUCGAUGCAUAGUAAAUAGUUA, the “pre-steady-state target cleavage rate” value turned out to be 0.00231 ± 0.0023.

Turning to UCCUCCUACAGGUUGCAUAGUAUUUAGUUA, the “pre-steady-state target cleavage rate” value was 0.00924 ± 0.0019.

Consider UCCUGGAUGUGCUUGCAUUGUAAUUAGUUA, for which the “pre-steady-state target cleavage rate” value amounted to 0.00338 ± 0.0033.

For UCCUGGUACAGCUACCAUAGUAUUUAGUAA, the “pre-steady-state target cleavage rate” value turned out to be 0.00528 ± 0.0023.

As for UCCUGGAUGUGCUAGCAUACUAUUUAGUUA, the “pre-steady-state target cleavage rate” value was found to be 0.00539 ± 0.002.

In the case of UCCUGGAUCAGCUUGCAAGUAUUUAGUUA, the “pre-steady-state target cleavage rate” value is 0.00478 ± 0.0023.

As for UCCUGGUACAGCUUGCAUAGUUUUUAGUUA, the “pre-steady-state target cleavage rate” value stood at 0.00579 ± 0.0038.

Turning to UCCUGGUACAGCAUGCAUAGUAUUUAGAUA, the “pre-steady-state target cleavage rate” value was determined as 0.00437 ± 0.0029.

UCCUGGAUGUCGAAGCAUAGUAUUUAGGUUA: the “pre-steady-state target cleavage rate” value was 0.00259 ± 0.0025.

As to UCCUGGAUGUGCUAGCAUAGUUUUUAGUUA, the “pre-steady-state target cleavage rate” value turned out to be 0.00466 ± 0.0027.

As for UCCUGGAUGUCGAUGCCUAGUAUUUAGUUA, the “pre-steady-state target cleavage rate” value came out at 0.00351 ± 0.0023.

For the sequence UCCUGGAUGUCGAUGCAAAGUAUUUAGUUA, the “pre-steady-state target cleavage rate” value was 0.0036 ± 0.0027.

UCCUGGAUCAGCUUGCUUAGUAUUUAGUAA: the “pre-steady-state target cleavage rate” value was 0.00347 ± 0.0021.

UCCUGGAACAGCUUGCAUAGUGAUUUAGUUA: the “pre-steady-state target cleavage rate” value came out at 0.00499 ± 0.0023.

Turning to UCCUGGAUGAGGUAGCAUAGUAUUUAGUUA, the “pre-steady-state target cleavage rate” value came out at 0.00664 ± 0.0022.

UCCUGGAUGUCGUUGCAUAGUAUUUAGUCA: the “pre-steady-state target cleavage rate” value came out at 0.00639 ± 0.002.

For UCCUGGAUGUGCUUGCUUAGUAUAUAGUUA, the “pre-steady-state target cleavage rate” value was 0.00411 ± 0.0025.

Take UCCUGGAUGUCCUUGCAUGGUAUUUAGUUA: the “pre-steady-state target cleavage rate” value came to 0.00814 ± 0.0026.

As for UCCUGGAUCAGCUUGCAUAGUUAUUUAGUUA, the “pre-steady-state target cleavage rate” value came to 0.00454 ± 0.0027.

For UCCUGGAUGUGCUUGAAUAGUAUUUAGUUA, the “pre-steady-state target cleavage rate” value came out at 0.00936 ± 0.0025.

For UCCUGCUACAGCUAGCUUAGUAUUUAGUUA, the “pre-steady-state target cleavage rate” value was 0.00468 ± 0.0023.

Consider UCCUCCUACAGCUUGCUUAGUUUUUAGUUA, for which the “pre-steady-state target cleavage rate” value was 0.00379 ± 0.0023.

Regarding UCCUGGUACAGCUUGCAUAUAUUUAGUUA, the “pre-steady-state target cleavage rate” value worked out at 0.00493 ± 0.0024.

With UCCUGGUACAGCUUGCAUAGUAAAAAGUUA, the “pre-steady-state target cleavage rate” value was found to be 0.00471 ± 0.003.
